Bioassay records (PubChem)
Most compounds without a hit are left out; they make up all but 2.4% or so of the library.
D2 ag-1 – D2 dopamine receptor (human) agonism. P14416. HEK293 T-REx D2 cells, calcium flux agonist mode. activation, % at 2 µM. hit rate 0.53% among 340,000. AID 485358;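 active = activation over 3 SD above normal in the single-dose calcium agonist read, cut at about 30% in these data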; note: 0% is about no effect
Target sequence (P14416 whole entry, looked up): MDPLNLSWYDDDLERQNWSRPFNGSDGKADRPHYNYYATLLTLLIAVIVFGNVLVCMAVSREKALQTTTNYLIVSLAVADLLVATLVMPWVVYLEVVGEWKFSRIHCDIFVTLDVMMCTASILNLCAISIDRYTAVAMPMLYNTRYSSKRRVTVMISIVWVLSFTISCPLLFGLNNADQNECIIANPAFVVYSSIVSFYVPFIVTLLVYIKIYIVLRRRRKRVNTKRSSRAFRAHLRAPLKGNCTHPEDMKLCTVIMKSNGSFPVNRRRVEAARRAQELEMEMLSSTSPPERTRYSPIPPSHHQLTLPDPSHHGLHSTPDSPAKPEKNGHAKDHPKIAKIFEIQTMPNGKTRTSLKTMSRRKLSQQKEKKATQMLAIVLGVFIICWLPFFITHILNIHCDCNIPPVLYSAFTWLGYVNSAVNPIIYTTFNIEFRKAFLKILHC
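Tetracycline-induced HEK293 Trex cells with D2 receptor force-coupled to calcium signaling, plated overnight at 30 C and loaded with no-wash calcium dye. Calcium flux read kinetically for 180 s after compound addition; responses flag agonists.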
D2 ag-2 – human D2 receptor agonism in beta-arrestin assay; P14416; DiscoveRx PathHunter D2 beta-arrestin, luminescence, 90 min; 100% = 57 uM dopamine signal; activation, % (test concentration not listed); hit rate 0.084% among 360,000; AID 624465; in the data active = activation above about 40%; inconclusive = between about 15% and that limit
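DiscoveRx PathHunter D2 beta-arrestin cells (2,100/well) attached overnight, then compound-stimulated 90 min at 37 C in HBSS/10 mM HEPES/0.1% Tween-20 buffer; beta-galactosidase complementation read by luminescence after 1 h at ambient temperature. Dopamine 57 uM final (EC100) as control.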
D2 PAM-1 – positively modulates the human D2 dopamine receptor allosterically. potentiation, % at 10 µM. hit rate 0.34% among 340,000. HEK293 T-REx D2, calcium flux, EC20 dopamine potentiation;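 active = potentiation over 3 SD above the plate norm, cut at about 30% in these data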; note: 0% is about no effect
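Using a no-wash calcium dye in inducible, force-coupled HEK293 Trex cells expressing D2, we tracked fluorescence each second for 180 s after compound, then for 180 s after EC20 dopamine to detect augmented signalling.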
D2 antagonist – antagonizes the human D2 dopamine receptor; P14416; HEK293 TREx D2 cells, calcium flux, dopamine EC80; inhibition, % at 10 µM; hit rate 2% among 340,000; AID 485344; in the data active = inhibition above about 30%; inactive = below that, where a call was filed; note: 0% is about no effect
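Tetracycline-induced HEK293 TREx cells expressing D2 receptor forced-coupled to calcium signalling, loaded with no-wash calcium dye. Compounds added and calcium flux read 180 s, then dopamine added at EC80 and read a further 180 s.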
D2 PAM-2 – human D2 receptor positive allosteric modulation; P14416; DiscoveRx D2 beta-arrestin cells, luminescence, 90 min; 100% = 57 uM dopamine signal; potentiation, % (concentration not given with the values); hit rate 0.23% among 360,000; AID 624464; in the data active = potentiation above about 50%; inconclusive = mostly about 30% to 49%
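PathHunter beta-arrestin assay in DiscoveRx D2 cells. Compounds were added with an EC20 of dopamine (50 nM final) for 90 min at 37 deg C. Luminescence was read 1 h after detection reagent, with 57 uM dopamine as the EC100 control.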
The depositor's hits bear a star; ? = inconclusive; . = no result shown.

SMILES	D2 ag-1	D2 ag-2	D2 PAM-1	D2 antagonist	D2 PAM-2
CCc1nn(CC(=O)NCCCOC)c(=O)c2cc3occc3n12	.	.	15	.	.
Cc1ccc(/C=C2\SC(=O)N(CCNC(=O)C3CSC4(C)CCC(=O)N34)C2=O)cc1 (stereo not drawn)	0	-3	-7	2	14
CC[C@@H](C(=O)[C@@H](C)[C@@H](O)[C@H](C)CCc1ccc(C)c(O)c1C(=O)O)[C@H]1O[C@](CC)([C@H]2CC[C@](O)(CC)[C@H](C)O2)C[C@@H]1C	15	?	-20	49*	?
O=C(NCc1ccccc1)C(=O)Nc1nc(C23CC4CC(CC(C4)C2)C3)cs1	0	-4	2	32*	-23
CCc1ccc(C(C)NC(=S)NC2CCCCC2)cc1 (stereo not drawn)	1	-5	11	48*	-13
Cc1ccc(C)c(NS(=O)(=O)c2cc3c(cc2C)n(C)c(=O)c(=O)n3C)c1	1	.	-11	.	.
CC1(Cc2cn(CCC#N)c3ccccc23)OCCO1	0	0	-2	-3	-5
COc1ccc(N2CCN(C(=O)c3ccc(NS(=O)(=O)c4cccc(F)c4)cc3)CC2)cc1	0	0	34*	3	3
COC(=O)NCC(c1cccnc1)N1CCOCC1 (stereo not drawn)	0	-6	-1	25	-10
Clc1ccc(/C=N/Nc2nnc(-c3ncc[nH]3)c3ccccc23)cc1	0	-4	-18	70*	-17
Cc1cc(O)ccc1NC(=O)CCN1C(=O)c2ccc([N+](=O)[O-])cc2C1=O	-1	?	4	27	73*
COc1cc(OC)cc(C(=O)NC2CC3CCC(C2)N3Cc2ccco2)c1 (stereo not drawn)	2	-3	-17	48*	-37
CCOC(=O)c1c(C)[nH]c(N=Nc2cccc(C)c2)c1C	1	-3	13	33*	-20
Cc1ccc(OCCCCn2nnc3sc4c(c3c2=O)CCC(C)C4)cc1 (stereo not drawn)	0	.	-1	.	.
O=C(NCc1ccccc1)c1onc(CSc2ccccc2)c1C(=O)NCC1CC1	3	-6	-9	39*	-10
Cc1ccccc1Cc1c(C)nc2nc(SCC(=O)NCCCN3CCCCC3)nn2c1C	1	4	15	75*	-3
Cc1cc(/C=C2\NC(=S)N(C)C2=O)ccc1N1CCCC1	69*	5	-2	42*	-5
CCOc1ccc(S(=O)(=O)Nc2cccc(C(=O)N3CCN(c4ccccc4O)CC3)c2)cc1	5	5	6	-7	2
CCOC(=O)c1sc(-c2ccccc2)nc1C	1	1	2	0	1
CCN(C(=O)NCc1noc2ccccc12)c1cc(C)ccc1C	0	.	-8	.	.
Cc1noc(/C=C/N(C)C)c1S(=O)(=O)N1CCCC(C(=O)Nc2ccc(F)cc2F)C1 (stereo not drawn)	0	1	-1	54*	-5
Cc1ccc(NC(=O)C2CCCN(C(=O)c3cnn(-c4ccc(F)cc4)c3-n3cccc3)C2)c(Cl)c1 (stereo not drawn)	-1	.	0	.	.
COc1ccc(/C=N/NC(=O)C[n+]2ccccc2)c(OC)c1OC	0	-3	-27	35*	-27
COc1ccccc1N1CCN(C(=O)c2c(C)noc2C)CC1	0	4	10	-12	-1
O=C(CS(=O)(=O)c1cccc2nsnc12)Nc1cc(F)ccc1F	-3	.	15	.	.
SMILES	D2 ag-1	D2 ag-2	D2 PAM-1	D2 antagonist	D2 PAM-2
Cc1cc(=O)[nH]c(NN=C2CCC(C(C)(C)C)CC2)n1 (stereo not drawn)	1	-2	32*	2	-9
CCC(=O)Nc1sc2c(c1C(=O)Nc1ccc(Br)cc1)CCCCC2	.	.	-15	.	.
CC(C)c1nc(SCC(=O)Nc2ccc(N(C)C)cc2)c2ccccc2n1	-1	-19	1	34*	-5
Cc1[nH]c(=O)c(C#N)c(C)c1Br	.	-2	41*	.	11
Cc1cc2c(n1-c1ccc(C(=O)NCCc3ccc(Cl)cc3)cc1)CCCC2	-1	.	-1	.	.
COc1ccc(N(CCC(=O)O)S(=O)(=O)c2ccc(C)c(C)c2)cc1	0	0	-6	5	-3
COc1ccc2c(n1)Sc1nc3ccccc3nc1N2	92*	4	-5	49*	2
O=C(COc1ccccc1F)OCc1cc(=O)n2nc(-c3cccs3)sc2n1	.	.	15	.	.
Cc1ccc(CS(=O)Cc2ccc(C(=O)N3CCN(c4ccccn4)CC3)o2)cc1 (stereo not drawn)	.	9	11	.	14
CCN1C(=S)SC(=O)C1=C1C=C(C)OC(C)=C1	2	-1	4	57*	-1
C=CCN(CC=C)CCOc1ccccc1F	-1	-1	13	-2	-3
CC1CCN(CCOCCOc2ccccc2-c2ccccc2)CC1	0	-3	-27	56*	-45
O=C1CCCc2ccccc2N1	1	8	46*	-6	1
C/C(N)=C(/C#N)C(=O)CSc1nnc(Nc2ccccc2)s1	-1	10	22	49*	10
COc1cc(NS(=O)(=O)c2ccc(NC(=O)/C(=C/c3ccccc3Cl)NC(=O)c3ccccc3)cc2)nc(OC)n1	1	-4	11	17	-7
O=C1CSc2ccc(C(=O)NCC(c3ccco3)N3CCCCC3)cc2N1 (stereo not drawn)	0	-6	-33	36*	-31
Nc1nc2ccccc2n1S(=O)(=O)c1ccc(Cl)cc1	.	-2	.	.	-6
Cc1ccc2oc(-c3ccc(Cl)c(NC(=O)c4cc5ccccc5o4)c3)nc2c1	1	.	15	.	.
COc1cc2c(cc1OC)CN(C(=O)CN1C(=O)c3ccc([N+](=O)[O-])cc3C1=O)CC2	0	6	0	0	60*
CCS(=O)(=O)N1CCC(n2c(C(F)(F)F)nc3cccnc32)CC1	-1	.	9	.	.
CCc1ccc(NC(=S)NC2CC3CCCC(C2)N3Cc2cccs2)cc1 (stereo not drawn)	1	0	-25	64*	-29
O=C(N/N=C/c1cccc([N+](=O)[O-])c1)c1ccc(Br)cc1	0	2	6	3	-9
CCC(=O)Nc1cccc(C(=O)c2ccccc2)c1	-1	1	31*	-17	4
C/C(=N\Nc1cccc([N+](=O)[O-])c1)c1cc(F)ccc1O	-1	-12	18	35*	-16
COc1ccc(N2CCN(S(=O)(=O)c3ccc(OC)c(C(=O)N4CCCC4)c3)CC2)cc1	0	-2	-10	48*	-13
COc1cc(NS(=O)(=O)c2ccc(NC(=O)/C=C/c3ccc([N+](=O)[O-])cc3)cc2)ncn1	0	-5	9	-4	102*
O=C1CC=Nc2ccc([N+](=O)[O-])cc21	.	-3	.	.	-11
Cc1cc(Br)ccc1N=C1C(=O)Nc2ccccc21	0	-16	-1	59*	-8
